# Experimental data reported in paper PMC4336329 (PLoS ONE, 2015).
# Hit rate of the full screen: of about 310,000 compounds, about 14,000 (4.5%) showed an effect of 50% or more. The effect is printed as a negative number. For the sample, strong results were picked, then their nearest neighbours and some compounds at random.
# Molecular target: human ether-à-go-go-related gene (hERG) potassium channel (human, UniProt Q12809)
# Assay: primary screen, population patch clamp on CHO cells stably expressing hERG; higher = less effect of the substance
# 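Further: peak tail current of the secondary pulse compared with the same well before compound.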
# Chain of human ether-à-go-go-related gene (hERG) potassium channel (Q12809 whole entry, looked up): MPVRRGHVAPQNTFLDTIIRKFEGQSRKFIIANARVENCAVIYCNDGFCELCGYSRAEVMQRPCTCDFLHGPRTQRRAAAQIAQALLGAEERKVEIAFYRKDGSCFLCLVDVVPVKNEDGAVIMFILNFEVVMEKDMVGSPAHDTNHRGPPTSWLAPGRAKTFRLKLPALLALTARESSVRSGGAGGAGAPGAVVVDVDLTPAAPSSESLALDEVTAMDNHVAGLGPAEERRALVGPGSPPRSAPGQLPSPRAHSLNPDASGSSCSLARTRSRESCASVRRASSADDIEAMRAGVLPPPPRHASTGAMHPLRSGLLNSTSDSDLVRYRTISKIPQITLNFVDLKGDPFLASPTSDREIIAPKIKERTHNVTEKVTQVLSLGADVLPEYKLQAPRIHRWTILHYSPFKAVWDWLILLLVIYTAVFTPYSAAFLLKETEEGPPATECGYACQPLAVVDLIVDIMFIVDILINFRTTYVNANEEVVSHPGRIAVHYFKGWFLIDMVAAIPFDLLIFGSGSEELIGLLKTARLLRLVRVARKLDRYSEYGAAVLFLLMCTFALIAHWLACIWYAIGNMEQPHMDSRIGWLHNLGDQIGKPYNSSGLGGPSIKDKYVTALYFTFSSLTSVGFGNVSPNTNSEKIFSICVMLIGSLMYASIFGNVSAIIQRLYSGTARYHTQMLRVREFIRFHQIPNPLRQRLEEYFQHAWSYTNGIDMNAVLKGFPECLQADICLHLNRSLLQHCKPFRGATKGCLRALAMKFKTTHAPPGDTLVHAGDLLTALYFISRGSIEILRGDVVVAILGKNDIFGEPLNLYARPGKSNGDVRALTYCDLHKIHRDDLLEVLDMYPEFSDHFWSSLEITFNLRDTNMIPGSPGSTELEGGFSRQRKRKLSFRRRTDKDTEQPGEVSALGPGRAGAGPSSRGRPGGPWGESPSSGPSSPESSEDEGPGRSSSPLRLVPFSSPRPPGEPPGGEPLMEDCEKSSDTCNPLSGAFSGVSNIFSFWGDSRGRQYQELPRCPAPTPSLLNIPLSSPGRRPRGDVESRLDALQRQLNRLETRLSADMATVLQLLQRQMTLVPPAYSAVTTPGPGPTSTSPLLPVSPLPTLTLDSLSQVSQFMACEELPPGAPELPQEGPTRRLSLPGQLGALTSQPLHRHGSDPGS
row,Compound,"hERG current change (%, negative = inhibition) at 10uM [%]"
1,COCCCNC(=O)CSc1nc2c(sc3ccccc32)c(=O)n1CCCC(=O)NCC1CCCO1 (stereo not shown),-14.4
2,CCN(CC(=O)NCc1ccc(Cl)cc1)C(=O)CSc1ccccc1,-65.6
3,CCOc1ccc(Cn2nnc(C(=O)NCc3ccccc3)c2N)cc1,11.6
4,CN(CC(=O)Nc1ccc(Cl)c(C(F)(F)F)c1)C(=O)CCCNC(=O)c1ccc(Cl)cc1,-52.2
5,Cc1cc2ncn(CC(O)COc3cccc(C(=O)O)c3)c2cc1C (stereo not shown),-10.8
6,CCC(C)NC(=S)N1CCN(C(c2ccccc2)c2ccccc2)CC1 (stereo not shown),-59.6
7,Cl.Clc1ccc(CSC2=NCCCN2)cc1Cl,-18.2
8,CCOc1ccc(CN2CCC(C(=O)Nc3cccc(-c4ccn[nH]4)c3)CC2)cc1Cl,-62.3
9,CNCCc1ccc(O)c(O)c1.Cl,12.7
10,CC(C)(C)n1nnnc1C(c1cccnc1)N1CCN(C2CCCCC2)CC1 (stereo not shown),-2.19
11,Cn1c(=O)c2c(ncn2CC(=O)N2CCN(c3cccc(Cl)c3)CC2)n(C)c1=O,-64.2
12,O=C(CN1CCN(C(=O)N2CCOCC2)CC1)Nc1ccc(Br)cc1,-72.5
13,COc1ccc(C(=O)c2ccsc2N)cc1,3.5
14,CC1CCCN(C/C=C/c2ccccc2[N+](=O)[O-])C1 (stereo not shown),-23.1
15,CCN(CC)C(=O)C1CCCN(C(=O)Nc2ccc(NC(=O)N3CCCC(C(=O)N(CC)CC)C3)cc2)C1 (stereo not shown),-11.5
16,CSc1ccc(S(=O)(=O)NCC(=O)OCC(=O)N2CCCC2=O)cc1[N+](=O)[O-],-9.51
17,O=C(NCc1ccccc1)N1CCn2c(nc3ccccc32)C1,2.53
18,O=C(Nc1ccccc1N1CCOCC1)C1CCCCN1S(=O)(=O)c1ccccc1 (stereo not shown),-20.8
19,Cc1ccc(NC(=O)N(CCCN2CCOCC2)Cc2cccnc2)cc1C,-10.8
20,CC(=O)Nc1ccc(S(=O)(=O)N2CCN(c3ncccn3)CC2)cc1,6.13
21,COc1cc2c(cc1OC)C(c1cccs1)N(C(=O)c1ccncc1)CC2 (stereo not shown),-66.8
22,CSCCC(NS(=O)(=O)c1ccc(C)cc1)C(=O)N1CCN(C(C)=O)CC1 (stereo not shown),3.56
23,Cc1nc2ccccc2nc1N1CCOCC1,5.42
24,Cc1cc(C)n(-c2ccc(NC(=O)C3CCN(Cc4ccccn4)CC3)cc2)n1,-14.5
25,COc1ccc(CN2CCCC(C(=O)c3ccc(Cl)cc3)C2)c(O)c1 (stereo not shown),-67.7
26,CCOc1ccccc1C1CC(=O)Nc2cc3c(cc21)OCCO3 (stereo not shown),-2.02
27,COc1ccc(CN2C(=O)NC3(CCOc4ccccc43)C2=O)cc1F (stereo not shown),-13.4
28,CN(C)CCOCCSc1ccc(Cl)cc1.O=C(O)C(=O)O,-37.3

row,Compound,"hERG current change (%, negative = inhibition) at 10uM [%]"
1,CSCCC(NC(=O)c1ccco1)C(=O)N1CCCCCCC1 (stereo not shown),-4.39
2,COc1ccc(/C=C/C(=O)N(C)c2ccccc2C(=O)O)cc1,-4.18
3,O=C(CNC(=O)Cc1ccccc1)N=Nc1c(O)[nH]c2ccc(Br)cc12,24.7
4,O=C(NCc1cccc(C(F)(F)F)c1)c1cc(-c2ccccc2)nn1CC1CC(c2cccnc2)=NO1 (stereo not shown),-52.4
5,COc1ccccc1CNC(=O)CCS(=O)(=O)Cc1ccc(C)cc1,11.3
6,O=C1c2oc3ccc(Cl)cc3c(=O)c2C(c2cccc(Br)c2)N1CCO (stereo not shown),-13.1
7,O=C(CSc1nc2c(c(=O)n1-c1ccccc1)SCC2)N1CCN(c2ccccc2)CC1,-76.5
8,N=c1c(C(=O)NCc2ccc(F)cc2)cc2c(=O)n3ccccc3nc2n1Cc1ccco1,-77.8
9,Cc1cc(C)c2nc(C)cc(Nc3ccc(C(=O)N(C)C)cc3)c2c1,-28.1
10,COc1ccc2ccccc2c1CNC(C)c1ccccc1.O=C(O)C(=O)O (stereo not shown),-44.4
11,Cc1ccc(S(=O)(=O)N(C)c2c(C)ccc(S(=O)(=O)N3CCN(C)CC3)c2C)cc1,-60.8
12,CN(C)S(=O)(=O)c1ccc(N2CCCC2)c(C(=O)Nc2ccc(N3CCOCC3)cc2)c1,-7.91
13,COc1ccc(-n2ncc(C(=O)N3CCN(c4ccc(F)cc4)CC3)c2C)cc1,-22.6
14,Cc1cc2c(cc1S(=O)(=O)Nc1cccc(F)c1)n(C)c(=O)c(=O)n2C,-10.9
15,CC(=O)c1c(N2CCN(Cc3ccccc3)CC2)[nH]c(-c2ccccc2)nc1=S,2.17
16,COc1cc(/C=N/NC(=O)CN2CCOCC2)ccc1OCc1ccccc1,5.45
17,Cc1ccc(Nc2ncccc2C(N)=O)cc1,19.5
18,CCC(=O)c1ccc(OCC(=O)OCC(=O)N2CCc3ccccc3C2)cc1,-24.8
19,COC(=O)CCCC(=O)N1CCC(CCC(=O)NCc2ccc(F)cc2)CC1,-24
20,O=C(C1CC(=O)N(c2ccccc2)C1)N1CCCCCC1 (stereo not shown),13
21,Cn1c(N)c(C(=O)COC(=O)CCc2nc3ccccc3s2)c(=O)n(C)c1=O,5.93
22,COc1ccc(/C=N/N2C(=O)CN(C(=O)c3ccccc3)C2c2ccc(OC)cc2)cc1 (stereo not shown),-4.19
23,O=C1C(C=NCc2ccncc2)=C(O)c2ccccc21,-9.12
24,Cc1cccc(C(=O)N2CCC(=O)N(C(COCc3ccc(Cl)cc3)Cc3ccccc3)CC2)c1 (stereo not shown),-25.7
25,CN(C)CCCOC(=O)c1ccccc1Cl.Cl,-0.792
26,Cc1[nH]c2ccccc2c1/C=N/Nc1ccc([N+](=O)[O-])cc1,3.95
27,CCCCSCCCNC(=O)c1cn(C)c2ccc(S(=O)(=O)N3CCCC3)cc2c1=O,11.2
